Laboratory results published in the supplement of paper PMC11417369.
± gives the standard deviation of the averaged measurements. Whole data set: some 25,000 sequences, median “ln(normalized median fluorescence intensity)” near 8.9, cut for the highest 2% near 10. The entries come from a sample that favours the highest values as a whole.

The sequences below were run on PfAP2-LT AP2 domain (GST-tagged) (assay: gcPBM binding intensity (ln(normalized median fluorescence intensity)); higher = stronger DNA binding).
Procedure, shortened: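 DNA-binding domains from P. falciparum, fused to GST and produced in E. coli, were put on an Agilent 4 × 180k double-stranded probe array for 1 h in 1× PBS holding 1% milk, 0.2 mg/ml BSA, 0.5% salmon testes DNA and 0.03% Triton X-100. Probes were primer-extended, 36 bp long and drawn from intergenic genomic regions, with negative controls included. After Alexa488 anti-GST antibody detection and a 488 nm scan, binding intensity was set as the highest Masliner-normalised natural-log median intensity across replicate spots of either probe orientation.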
For “AGATTATAAAATTCTACACACATATATACCTATATA [CACACA_site5848]”, the “gcPBM binding intensity (ln)” value was 9.04 ± 0.42. “ATAAATAAAATATGCACACAAATATAGGAAACAACA [CACACA_site2561]” was tested, and the “gcPBM binding intensity (ln)” value was 9.38 ± 0.38. For “AGAAAGAAAGAATACACACACACATATATATATATC [CACACA_site3744]”, the “gcPBM binding intensity (ln)” value was 9.95 ± 0.3. “ATATATATATAATTATATAAAATATATCATATGTTA [XGTACX_negctrl_site47]” was tested, and the “gcPBM binding intensity (ln)” value was 8.53 ± 0.42. With “AATACATATAATACAACACACAAGTAATATAAACCT [CACACA_site3597]” the “gcPBM binding intensity (ln)” value was 9.34 ± 0.29. “TCTTTATCTTCTTATACACACATTTATTAAAAAAAA [CACACA_site445]” was tested, and the “gcPBM binding intensity (ln)” value was 8.55 ± 0.4. In the case of “AATGAAGACTTTTTTACACACTTCATATATTATATA [CACACA_site2034]”, the “gcPBM binding intensity (ln)” value is reported as 8.9 ± 0.39. For “ATACAAAAAGTAAAAAGTACTTAACTAAATATATAA [XGTACX_site2335]”, the “gcPBM binding intensity (ln)” value was 8.74 ± 0.56. For “ATAAATACTAGGCACACACACATATAGATTTATATA [CACACA_site7064]”, the “gcPBM binding intensity (ln)” value was 9.77 ± 0.47. With “CAAACAAACGGACACACACACACACCCAAAAATGAT [CACACA_site5363]” the “gcPBM binding intensity (ln)” value was 10.1 ± 0.18. In the case of “AATATATATATATATATTTTTGTTAGAATATGGAAT [GTGCAC_negctrl_site434]”, the “gcPBM binding intensity (ln)” value is reported as 8.65 ± 0.32. For “AAAGATAATATATGCACACATATAAATATATAAATA [CACACA_site3477]”, the “gcPBM binding intensity (ln)” value was 9.07 ± 0.43. For “TTCTTTTTTCTTTATGGTACGTGTAATATATATCAA [XGTACX_site7960]”, the “gcPBM binding intensity (ln)” value was 8.82 ± 0.45. In the case of “TTATTATTTTATAACACACACATATATATTATATCT [CACACA_site1434]”, the “gcPBM binding intensity (ln)” value is reported as 9.11 ± 0.35. For “CAAAAGGATAGGCACACACACACACCCATATATATA [CACACA_site2199]”, the “gcPBM binding intensity (ln)” value was 10.2 ± 0.23. For “ATTTAATTTTCCAAATGTACTTATATTTTTATGAAA [XGTACX_site6144]”, the “gcPBM binding intensity (ln)” value was 8.27 ± 0.4. “AATATAATGTAATATACACACATATATTTCTCTTTT [CACACA_site5451]” was tested, and the “gcPBM binding intensity (ln)” value was 8.95 ± 0.45. “AATGAACAGACGAGCACACACACACCCATATATATA [CACACA_site1018]” was tested, and the “gcPBM binding intensity (ln)” value was 10.1 ± 0.16. In the case of “TACATAAATTAAAACACACACACACTAATAAAAAAA [CACACA_site8712]”, the “gcPBM binding intensity (ln)” value is reported as 9.85 ± 0.18. With “AAAAAAAAAAAAAACATACACACAAATATATACATA [CACACA_site4010]” the “gcPBM binding intensity (ln)” value was 9.05 ± 0.45. “GTGCTAAAAGTATATGCACACACATATATATGCACA [CACACA_site8472]” was tested, and the “gcPBM binding intensity (ln)” value was 9.42 ± 0.31.
